According to PubChem BioAssay (EPA / NIEHS):
Results filed as inconclusive are left out. Activity calls are given as the source filed them. Rule for the calls, unless noted: active = hit-call score of the fitted dose curve at least 0.9, where 1 is the maximum; inactive = score below 0.9.

How the values were obtained:
[1] = target: Paired box protein Pax-6 (Homo sapiens) (UniProt P26367); assay: ATG_Pax6_CIS: Attagene CIS-FACTORIAL HepG2 Assay for human Paired Box 6 (PAX6) (AID 2282956); conditions: HepG2 CIS-FACTORIAL PAX6 reporter transcription, RNA readout; actives raise or lower the signal
Procedure, shortened: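 Fluorescent RT-PCR products separated by capillary electrophoresis report PAX6-linked promoter mRNA in HepG2 cells 24 h post-dose. Curves fitted bidirectionally, DMSO as negative control.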

[2] = ATG_PXRE_CIS: Attagene CIS-FACTORIAL HepG2 Assay for human Pregnane X Receptor Element (PXRE) (AID 2282957); conditions: HepG2 Attagene CIS-FACTORIAL PXRE reporter, mRNA; actives raise or lower the signal
Procedure, shortened: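 Read-out: fluorescence of reporter-specific RT-PCR products resolved by capillary electrophoresis, fitted bidirectionally relative to DMSO. Human HepG2 liver cells carried transfected cis-promoter reporter units and were exposed to chemicals for 24 h.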

[3] = ATG_PPRE_CIS: Attagene CIS-FACTORIAL HepG2 Assay for human Peroxisome Proliferator-activated Response Element (PPRE) (AID 2282958); conditions: HepG2 PPRE cis-element reporter, Attagene transcription factor profiling; actives raise or lower the signal
Procedure, shortened: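 DMSO served as negative control and baseline for bidirectional curve fitting. Signal came from PPRE-regulated reporter mRNA in HepG2 cells, measured 24 h post-dosing by RT-PCR, 6-FAM primer extension and capillary electrophoresis.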

[4] = ATG_RORE_CIS: Attagene CIS-FACTORIAL HepG2 Assay for human RAR-related Orphan Receptor Element (RORE) (AID 2282959); conditions: HepG2 Attagene cis-factorial RORE reporter, mRNA; actives raise or lower the signal
Procedure, shortened: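 Transfect HepG2 with MRTUs; treat 24 h; extract RNA; RT with oligo(dT); PCR with reporter-specific primers; 6-FAM primer extension; HpaI digest 2 h at 37 C; capillary electrophoresis. Fit vs DMSO, bidirectional.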

[5] = ATG_Sox_CIS: Attagene CIS-FACTORIAL HepG2 Assay for human SRY-box transcription factor (SOX) (AID 2282960); conditions: HepG2 Attagene cis-factorial SOX reporter, mRNA; actives raise or lower the signal
Procedure, shortened: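 Fluorescence-labelled cDNA fragments from reporter transcripts, sized by CE, give the signal. Cells: HepG2, transiently transfected with cis-regulated reporter units. Exposure 24 h; DMSO negative control; bidirectional curve fitting.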

[6] = target: Transcription factor Sp1 (Homo sapiens) (UniProt P08047); assay: ATG_Sp1_CIS: Attagene CIS-FACTORIAL HepG2 Assay for human Specificity Protein 1 (Sp1) (AID 2282961); conditions: HepG2 Sp1 cis-reporter transcription, actives raise or lower the signal
Procedure, shortened: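 Chemicals are dosed onto HepG2 cells transfected with multiple cis-promoter reporter constructs, and after 24 h reporter RNA is reverse-transcribed, PCR-amplified and resolved by capillary electrophoresis for fluorescence quantitation; activity is scored up or down against DMSO.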

[7] = ATG_SREBP_CIS: Attagene CIS-FACTORIAL HepG2 Assay for human Sterol Regulatory Element Binding (SREBP) (AID 2282962); conditions: HepG2 Attagene cis-factorial SREBP reporter, mRNA; actives raise or lower the signal
Procedure, shortened: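 Endogenous factor activity is measured in HepG2 through multiplexed reporter units under cis-element control. Following a 24 h incubation, reporter transcripts are reverse-transcribed, PCR-amplified and sized by capillary electrophoresis; activity is fitted in both directions relative to DMSO.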

[8] = target: Signal transducer and activator of transcription 3 (Homo sapiens) (UniProt P40763); assay: ATG_STAT3_CIS: Attagene CIS-FACTORIAL HepG2 Assay for human Signal Transducer and Activator of Transcription 3 (STAT3) (AID 2282963); conditions: HepG2, Attagene cis-factorial STAT3 reporter transcription; actives raise or lower the signal
Procedure, shortened: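 Uses human liver HepG2 transiently carrying cis-regulated reporter transcription units. Following 24 h dosing, reporter mRNA induction was detected by RT-PCR and capillary electrophoresis, analysed bidirectionally versus DMSO.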

[9] = ATG_TA_CIS: Attagene CIS-FACTORIAL HepG2 Assay for human TA Basal Promoter (AID 2282964); conditions: HepG2 Attagene CIS-factorial TA basal promoter reporter; actives raise or lower the signal
Procedure, shortened: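 Transient MRTU transfection of HepG2 preceded 24 h compound exposure. Reporter mRNA levels were then read by RT-PCR with capillary electrophoresis, and this background-control endpoint was fitted bidirectionally to DMSO.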

[10] = ATG_TCF_b_cat_CIS: Attagene CIS-FACTORIAL HepG2 Assay for human T-Cell-Factor with beta-catenin (TCF/b-cat) (AID 2282965); conditions: HepG2 TCF/beta-catenin cis-reporter transcription, actives raise or lower the signal
Procedure, shortened: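 Using capillary electrophoresis as the read-out, labelled reporter cDNA fragments from transiently transfected HepG2 were sized and quantified. Exposure lasted 24 hours; activity in either direction was referenced to DMSO.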

[11] = ATG_TAL_CIS: Attagene CIS-FACTORIAL HepG2 Assay for human TAL Basal Promoter (AID 2282966); conditions: HepG2 Attagene cis-factorial TAL promoter reporter; actives raise or lower the signal;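 note: background control endpoint measuring basal TAL promoter reporter mRNA not a specific factor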
Procedure, shortened: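 HepG2, transient MRTU transfection, 24 h compound exposure; RNA → oligo(dT) RT → PCR → 6-FAM primer extension → HpaI digest → CE fluorescence. Bidirectional curve fit vs DMSO. Background-control readout.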

[12] = ATG_TGFb_CIS: Attagene CIS-FACTORIAL HepG2 Assay for human Transforming Growth Factor (TGF) (AID 2282967); conditions: HepG2 Attagene CIS TGFb reporter, mRNA transcription; actives raise or lower the signal
Procedure, shortened: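 After a 24-hour incubation with compound, transfected HepG2 cells were lysed for RNA; reporter cDNA was amplified, fluorescently end-labeled and separated by CE. DMSO served as baseline for bidirectional fits.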

[13] = ATG_VDRE_CIS: Attagene CIS-FACTORIAL HepG2 Assay for human Vitamin D Receptor Element (VDRE) (AID 2282968); conditions: HepG2 VDRE cis-reporter transcription, actives raise or lower the signal
Procedure, shortened: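 Transfected HepG2 reporter cells, chemical treatment 24 h. RNA isolated, cDNA amplified with reporter-specific primers, products analysed by capillary electrophoresis. Endpoint fitted in both directions versus DMSO.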

[14] = target: X-box-binding protein 1 (Homo sapiens) (UniProt P17861); assay: ATG_Xbp1_CIS: Attagene CIS-FACTORIAL HepG2 Assay for human X-box Binding Protein 1 (XBP1) (AID 2282972); conditions: HepG2 XBP1 cis-element reporter, Attagene multiplex; actives raise or lower the signal
Procedure, shortened: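 Multiplexed cis-reporter readout in transfected HepG2 liver cells. Exposure lasted 24 hours. Activity in either direction was fitted against DMSO as negative control and baseline.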

[15] = target: Glucocorticoid receptor (Homo sapiens) (UniProt P04150); assay: ATG_GR_TRANS: Attagene TRANS-FACTORIAL HepG2 Assay for human Glucocorticoid Receptor (GR) (AID 2282978; active = hit-call score of the fitted dose curve at least 0.9, where 1 is the maximum;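 note: activators score as hits since higher reporter transcript over DMSO is fitted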); conditions: HepG2 Attagene TRANS GR reporter, mRNA transcription
Procedure, shortened: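 Transiently transfected HepG2 cells express chimeric NR-GAL4 proteins acting on GAL4-UAS reporter units. Compounds are applied for 24 h. mRNA induction over DMSO is measured by capillary electrophoresis.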

[16] = ATG_M_19_TRANS: Attagene TRANS-FACTORIAL HepG2 Assay for M19 Transcription Factor (Internal Marker) (AID 2282974; active = hit-call score of the fitted dose curve at least 0.9, where 1 is the maximum); conditions: HepG2 Attagene TRANS-FACTORIAL M19 internal marker reporter
Procedure, shortened: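 Multiplexed TRANS format: HepG2 liver cells bearing transient GAL4-UAS reporter units, chemical treatment 24 h, reporter transcripts quantified by RT-PCR plus capillary electrophoresis. DMSO defines baseline.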

[17] = ATG_GAL4_TRANS: Attagene TRANS-FACTORIAL HepG2 Assay for GAL4 (Internal Marker) (AID 2282976; active = hit-call score of the fitted dose curve at least 0.9, where 1 is the maximum); conditions: HepG2 Attagene TRANS GAL4 internal marker reporter
Procedure, shortened: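 RT-PCR/capillary electrophoresis readout of reporter mRNA. HepG2, transient MRTU transfection (GAL4-UAS reporters), 24 h compound exposure. Background-control endpoint, positive direction vs DMSO baseline.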

[18] = target: Nuclear receptor subfamily 1 group I member 3 (Homo sapiens) (UniProt Q14994); assay: ATG_CAR_TRANS: Attagene TRANS-FACTORIAL HepG2 Assay for human Constitutive Androstane Receptor (CAR) (AID 2282969; active = hit-call score of the fitted dose curve at least 0.9, where 1 is the maximum;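 note: activators raise reporter mRNA above DMSO so AC50 marks induction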); conditions: HepG2 Attagene TRANS-FACTORIAL CAR reporter
Procedure, shortened: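 Steps: transient transfection of HepG2 with multiple GAL4-UAS reporter units; 24 h compound incubation; RNA isolation, RT-PCR, 6-FAM primer extension, HpaI digest; capillary electrophoresis. Gain-of-signal relative to DMSO negative control.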

Measured: AC50

Sequence of X-box-binding protein 1 (Homo sapiens) (P17861 whole entry, looked up): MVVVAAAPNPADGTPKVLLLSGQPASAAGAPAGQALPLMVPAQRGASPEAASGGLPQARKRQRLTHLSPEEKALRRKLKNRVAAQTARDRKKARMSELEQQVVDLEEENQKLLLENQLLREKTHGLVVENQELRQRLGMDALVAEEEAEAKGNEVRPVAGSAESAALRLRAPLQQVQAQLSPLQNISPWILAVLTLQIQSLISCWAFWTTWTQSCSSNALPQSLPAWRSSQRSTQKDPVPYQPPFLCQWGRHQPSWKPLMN
Sequence of Glucocorticoid receptor (Homo sapiens) (P04150 whole entry, looked up, the tested form may be a part): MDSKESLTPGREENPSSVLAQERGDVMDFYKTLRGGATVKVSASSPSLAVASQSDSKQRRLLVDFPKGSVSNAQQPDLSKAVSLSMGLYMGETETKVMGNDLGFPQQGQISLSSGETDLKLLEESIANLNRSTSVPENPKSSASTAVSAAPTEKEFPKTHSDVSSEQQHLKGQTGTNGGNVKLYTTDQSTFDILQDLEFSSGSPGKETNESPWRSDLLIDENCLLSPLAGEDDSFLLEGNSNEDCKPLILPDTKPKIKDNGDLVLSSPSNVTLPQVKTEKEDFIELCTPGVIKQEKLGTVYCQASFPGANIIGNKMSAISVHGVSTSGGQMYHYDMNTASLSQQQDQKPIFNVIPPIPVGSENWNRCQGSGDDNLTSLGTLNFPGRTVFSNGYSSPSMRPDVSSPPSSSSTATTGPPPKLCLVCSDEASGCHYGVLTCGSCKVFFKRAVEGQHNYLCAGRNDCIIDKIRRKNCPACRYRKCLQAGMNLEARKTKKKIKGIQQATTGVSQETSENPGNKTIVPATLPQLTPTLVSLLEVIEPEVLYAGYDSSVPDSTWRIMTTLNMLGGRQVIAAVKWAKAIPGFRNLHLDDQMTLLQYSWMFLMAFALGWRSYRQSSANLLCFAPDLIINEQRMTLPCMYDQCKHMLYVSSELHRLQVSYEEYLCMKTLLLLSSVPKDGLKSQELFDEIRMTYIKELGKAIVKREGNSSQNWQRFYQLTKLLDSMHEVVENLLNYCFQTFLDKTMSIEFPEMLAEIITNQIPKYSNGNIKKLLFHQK
Sequence of Transcription factor Sp1 (Homo sapiens) (P08047 whole entry, looked up): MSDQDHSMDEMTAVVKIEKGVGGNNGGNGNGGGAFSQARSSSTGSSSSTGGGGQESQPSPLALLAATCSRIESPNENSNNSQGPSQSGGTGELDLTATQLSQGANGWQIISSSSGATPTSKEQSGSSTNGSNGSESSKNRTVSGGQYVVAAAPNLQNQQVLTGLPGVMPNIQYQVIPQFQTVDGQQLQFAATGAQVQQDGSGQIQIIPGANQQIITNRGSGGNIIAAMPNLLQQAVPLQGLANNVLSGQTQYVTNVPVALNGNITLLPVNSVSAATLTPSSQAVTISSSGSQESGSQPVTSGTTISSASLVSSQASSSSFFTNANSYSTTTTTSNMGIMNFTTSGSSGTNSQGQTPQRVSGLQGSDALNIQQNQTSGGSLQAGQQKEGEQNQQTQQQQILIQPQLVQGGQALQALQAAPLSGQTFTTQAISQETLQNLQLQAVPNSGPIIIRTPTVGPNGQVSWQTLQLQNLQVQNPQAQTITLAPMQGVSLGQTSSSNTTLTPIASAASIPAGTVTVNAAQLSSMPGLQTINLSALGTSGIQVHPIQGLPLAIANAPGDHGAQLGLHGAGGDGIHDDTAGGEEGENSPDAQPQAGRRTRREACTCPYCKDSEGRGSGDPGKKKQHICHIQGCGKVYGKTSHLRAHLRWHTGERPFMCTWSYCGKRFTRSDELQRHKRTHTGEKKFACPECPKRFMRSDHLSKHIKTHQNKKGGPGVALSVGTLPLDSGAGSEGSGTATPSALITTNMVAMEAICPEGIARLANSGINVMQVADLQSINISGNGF
Sequence of Paired box protein Pax-6 (Homo sapiens) (P26367 whole entry, looked up): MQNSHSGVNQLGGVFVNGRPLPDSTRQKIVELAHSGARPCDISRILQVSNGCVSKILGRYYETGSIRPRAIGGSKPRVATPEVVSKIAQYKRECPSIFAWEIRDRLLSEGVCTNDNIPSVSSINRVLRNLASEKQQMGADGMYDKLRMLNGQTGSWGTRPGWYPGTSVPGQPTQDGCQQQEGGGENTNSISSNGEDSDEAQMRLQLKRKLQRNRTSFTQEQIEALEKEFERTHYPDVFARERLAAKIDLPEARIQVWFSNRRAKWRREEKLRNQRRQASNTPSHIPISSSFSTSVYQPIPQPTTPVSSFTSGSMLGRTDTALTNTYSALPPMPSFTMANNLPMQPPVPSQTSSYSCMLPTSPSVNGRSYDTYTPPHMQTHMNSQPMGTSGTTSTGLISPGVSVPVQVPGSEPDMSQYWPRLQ
Sequence of Signal transducer and activator of transcription 3 (Homo sapiens) (P40763 whole entry, looked up): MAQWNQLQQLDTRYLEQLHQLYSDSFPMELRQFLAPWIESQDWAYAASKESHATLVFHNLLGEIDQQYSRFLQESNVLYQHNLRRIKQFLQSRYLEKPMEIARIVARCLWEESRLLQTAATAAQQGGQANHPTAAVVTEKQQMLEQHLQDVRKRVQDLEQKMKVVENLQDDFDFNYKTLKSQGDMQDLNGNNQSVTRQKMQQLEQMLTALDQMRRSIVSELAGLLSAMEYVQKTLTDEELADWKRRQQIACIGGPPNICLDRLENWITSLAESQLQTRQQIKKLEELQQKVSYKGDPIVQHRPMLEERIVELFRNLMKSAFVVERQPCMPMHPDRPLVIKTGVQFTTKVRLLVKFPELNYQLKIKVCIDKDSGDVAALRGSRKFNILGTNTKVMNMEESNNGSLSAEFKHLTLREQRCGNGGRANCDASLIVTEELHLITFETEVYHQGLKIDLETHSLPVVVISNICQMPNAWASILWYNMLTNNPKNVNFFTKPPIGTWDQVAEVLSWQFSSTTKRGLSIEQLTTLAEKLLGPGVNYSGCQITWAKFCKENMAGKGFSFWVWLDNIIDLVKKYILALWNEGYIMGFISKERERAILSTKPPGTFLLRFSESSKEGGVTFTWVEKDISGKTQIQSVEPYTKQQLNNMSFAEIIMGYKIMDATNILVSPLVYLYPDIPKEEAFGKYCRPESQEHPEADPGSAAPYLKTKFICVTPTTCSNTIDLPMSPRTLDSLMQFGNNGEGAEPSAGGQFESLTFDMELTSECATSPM
Sequence of Nuclear receptor subfamily 1 group I member 3 (Homo sapiens) (Q14994 whole entry, looked up, the tested form may be a part): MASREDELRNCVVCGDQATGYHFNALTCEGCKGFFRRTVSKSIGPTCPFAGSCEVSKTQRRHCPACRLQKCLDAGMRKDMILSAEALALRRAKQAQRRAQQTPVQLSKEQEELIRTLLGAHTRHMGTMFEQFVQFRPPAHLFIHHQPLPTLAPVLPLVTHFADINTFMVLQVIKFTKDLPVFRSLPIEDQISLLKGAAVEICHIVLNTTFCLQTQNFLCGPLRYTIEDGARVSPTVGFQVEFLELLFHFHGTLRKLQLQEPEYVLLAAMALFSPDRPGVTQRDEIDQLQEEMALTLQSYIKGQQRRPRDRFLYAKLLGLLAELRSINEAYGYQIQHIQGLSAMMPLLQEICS

CCc1ncc(C)[nH]1
not listed: [16] | [17] | [18]
inactive: all other assays above

COC(=O)Nc1ccc(Cl)c(Cl)c1
active: [2] 100 µM | [10] 26.4 µM | [14] 26.7 µM
not listed: [13] | [15] | [16] | [17] | [18]
inactive: all other assays above

CC1(C)C(=O)N(Cl)C(=O)N1Br
active: [2] 62.7 µM
not listed: [13] | [17] | [18]
inactive: all other assays above

CCCC(=O)OCCc1ccccc1
not listed: [16] | [17] | [18]
inactive: all other assays above

COC(CC(C)CCCC(C)(C)O)OC (centres undefined)
not listed: [14] | [15] | [18]
inactive: all other assays above

NC(=S)NNC(N)=S
not listed: [9] | [13] | [14] | [17] | [18]
inactive: all other assays above

Nc1ccc2c(O)cc(S(=O)(=O)O)cc2c1
not listed: [10] | [13] | [15] | [16] | [17]
inactive: all other assays above
